# Data as given in ChEMBL document CHEMBL3988442, “University of Dundee, Small-Polar-MMV Screening Library” (2021).
# Screen size: about 66,000 compounds; about 960 (1.5%) showed an effect of 50% or more. Shown is part of a subset that was picked to be rich in strong results.
# System: Trypanosoma brucei
# Assay: Trypanosoma brucei 72 hour study
# Assay type: functional, organism-based
# Parameters: scale not given: in the data most compounds retested in dose-response had high values
smiles,measurement,setting,value
CN1CC2(CCCN(Cc3nnc(-c4ccccc4)o3)CC2)OC1=O (stereo unspecified),Percent Effect,"30 µM, 30.03 µM",-20.69%
COCCNC(=O)c1nnn(Cc2ccccc2)c1OC,Percent Effect,"30.3 µM, […]",3.67%
CCN(CC)C(=O)c1nnn(Cc2ccccc2)c1OC,Percent Effect,"30 µM, 30.03 µM",61.55%
CCNC(=O)c1nnn(Cc2ccccc2)c1OC,Percent Effect,"30 µM, 30.03 µM",40.11%
CCc1nnc(SC2CCCN(c3cccc(F)c3)C2=O)n1C (stereo unspecified),Percent Effect,"30 µM, 30.03 µM",-37.32%
CCOCC1CN(CCN(C)C)Cc2cnn(CC3CCCC3)c21.O=C(O)C(F)(F)F.O=C(O)C(F)(F)F (stereo unspecified),Percent Effect,"30 µM, 30.03 µM",-10.76%
Cc1ccc(C(=O)N2CC[C@@H](N(C)C)[C@@H]2Cc2cnn(C)c2)cn1.O=C(O)C(F)(F)F.O=C(O)C(F)(F)F,Percent Effect,"30.3 µM, […]",-478.3%
CC(=O)c1ccc(N2CCC(CO)(CCOc3ccccc3)CC2)nc1,Percent Effect,"30 µM, 30.03 µM",16.6%
N#Cc1cccc(N2CCCC(CO)(CCOc3ccccc3)C2)n1 (stereo unspecified),Percent Effect,"30 µM, 30.03 µM",-42.71%
CC(=O)c1ccc(N2CCCC(CO)(CCc3ccccc3)C2)nc1 (stereo unspecified),Percent Effect,"30 µM, 30.03 µM",50.39%
CC(=O)c1ccc(N2CCCC(CO)(Cc3ccccc3F)C2)nc1 (stereo unspecified),Percent Effect,"30 µM, 30.03 µM",-24.14%
CC(=O)c1ccc(N2CCCC(CO)(CCOc3ccccc3)C2)nc1 (stereo unspecified),Percent Effect,"30 µM, 30.03 µM",71.93%
Nc1nccc(N2CCCC(CO)(CCOc3ccccc3)C2)n1 (stereo unspecified),Percent Effect,"30 µM, 30.03 µM",82.96%
N#Cc1ccc(N2CCCC(CO)(CCOc3ccccc3)C2)nc1 (stereo unspecified),Percent Effect,"30 µM, 30.03 µM",-38.44%
OCC1(CCOc2ccccc2)CCCN(c2ccc(Cl)cn2)C1 (stereo unspecified),Percent Effect,"30 µM, 30.03 µM",-34.7%
CC(=O)c1ccc(N2CCCC(CO)(Cc3ccccc3C)C2)nc1 (stereo unspecified),Percent Effect,"30 µM, 30.03 µM",-6.304%
O=C(O)C(F)(F)F.O=C1CCCN1Cc1ncn2c1CN(C(=O)N1CCCC1)CCC2,Percent Effect,"30.3 µM, […]",-52.13%
Cc1occc1C(=O)N1CCC2(CCCN(c3ncc(F)cn3)C2)C1.O=C(O)C(F)(F)F (stereo unspecified),Percent Effect,"30.3 µM, […]",-25.24%
O=C(NCCCNc1ccc(C(F)(F)F)cn1)c1ccc2c(c1)OCO2,Percent Effect,10 µM,-42.23%
Cc1ncc2c(n1)CN(c1ncnc3[nH]ccc13)CC2,Percent Effect,"30 µM, 30.03 µM",-13.69%
CNC(=O)Nc1cc(-c2ccccc2C)nn1CCO,Percent Effect,"30 µM, 30.03 µM",-25.05%
CN1CC(C(=O)NCCc2ccn(-c3ccc(F)cc3)n2)CC1=O (stereo unspecified),Percent Effect,"30.3 µM, […]",-29.7%
Cc1cc(C)c2cc(CNCc3ccc(C)o3)c3nn(C)c(=O)n3c2c1,Percent Effect,"30.3 µM, […]",-8.702%
Cc1cc(C)nc(N2CCc3ccc(OC(F)F)cc3C2)n1,Percent Effect,"30.3 µM, […]",70.84%
Cc1occc1C(=O)N1CCC2(CC1)CC(OCc1ccccn1)CO2.O=C(O)C(F)(F)F (stereo unspecified),Percent Effect,"30.3 µM, […]",-782.3%
COc1c(C)cnc(CN(C)C2CCCCC2)c1C,Percent Effect,"30 µM, 30.03 µM",75.58%
Cc1cnc(CN(Cc2ccc(Cl)s2)C2CCN(C)C2)o1 (stereo unspecified),Percent Effect,"30 µM, 30.03 µM",-5.686%
CCCc1cncnc1N1CCC(NCc2ccncc2)CC1,Percent Effect,"30 µM, 30.03 µM",-66.51%
Cc1nc(C)n(CC2CCCN(Cc3nnc(C(C)(C)C)o3)C2)n1 (stereo unspecified),Percent Effect,"30 µM, 30.03 µM",14.46%
CCCN1CCC(NC(=O)c2ccc(F)cc2I)CC1,Percent Effect,"30 µM, 30.03 µM",80.53%
O=C(O)C(F)(F)F.O=C(O)C(F)(F)F.O=C1NC2(CCN(Cc3ccc(F)cc3)CC2)CC1c1ccncc1 (stereo unspecified),Percent Effect,"30 µM, 30.03 µM",28.32%
Oc1ccc(-c2c(-c3ccccc3)ncn2C[C@H]2CCCN2)cc1,Percent Effect,"30 µM, 30.03 µM",67.04%
CCc1ncc2c(n1)CN(Cc1cccc3c1OCCO3)CC2,Percent Effect,"30 µM, 30.03 µM",-15.38%
Cc1nn(-c2ccccc2)c(C)c1CC(=O)NC1CC(=O)N(C)C1 (stereo unspecified),Percent Effect,"30 µM, 30.03 µM",-14.36%
Cc1noc([C@@]23CCO[C@@H]2CCN(Cc2scnc2C)C3)n1.O=C(O)C(F)(F)F,Percent Effect,"30.3 µM, […]",7.313%
O=C(O)c1cc(/C=C/c2ccc3ccccc3c2)ncn1,Percent Effect,"30 µM, 30.03 µM",17.56%
O=C(NCC1CCCN(Cc2cccc3nonc23)C1)c1ccc[nH]1 (stereo unspecified),Percent Effect,"30 µM, 30.03 µM",-46.2%
COc1cccc(-c2nc(C)c(C(=O)N[C@@H](CCSC)C(=O)O)s2)c1,Percent Effect,"30 µM, 30.03 µM",-41.8%
CCOCC(=O)N1C[C@@H]2COC[C@]2(c2nc(C)no2)C1,Percent Effect,"30.3 µM, […]",-76.29%
Cc1nc(C)n(C2CCCN(C(=O)c3cscn3)C2)n1 (stereo unspecified),Percent Effect,"30.3 µM, […]",-21.61%
O=S(=O)(NCCc1nc(-c2cccnc2)n[nH]1)NCc1ccccc1,Percent Effect,"30.3 µM, […]",-84.2%
COc1cc(C(=O)N(Cc2ccco2)C2CC2)cc2c1OCCO2,Percent Effect,"30 µM, 30.03 µM",51.93%
CCO[C@@H]1CO[C@@]2(CCN(Cc3ccc4c(c3)OCO4)C2)C1.O=C(O)C(F)(F)F,Percent Effect,"30.3 µM, […]",14.48%
CO[C@@H]1CCN(C(=O)c2ccccn2)[C@H]1Cc1ccccc1.O=C(O)C(F)(F)F,Percent Effect,"30.3 µM, […]",3.29%
CCCc1cc(C(=O)N2C[C@H]3CC=C(C)C[C@H]3C2)ccn1,Percent Effect,"30.3 µM, […]",56.41%
CN(C)c1nc(N)nc(CN2CCCC2c2ccsc2)n1 (stereo unspecified),Percent Effect,"30 µM, 30.03 µM",-20.26%
